Holding throughout (assay): DAPPL (digital affinity profiling via proximity ligation, sequencing); 10 mM Tris-HCl pH 7.5, 50 mM NaCl, 1 mM DTT, 4% glycerol, room temperature, 30 min; GST-TFs on glutathione beads, 16-mer random dsDNA library, 0.1% formaldehyde crosslink after washing; high values mean tight binding
Test [1] deals with T1, FLI1 (Homo sapiens, UniProt Q01543 1-452).
T1 sequence: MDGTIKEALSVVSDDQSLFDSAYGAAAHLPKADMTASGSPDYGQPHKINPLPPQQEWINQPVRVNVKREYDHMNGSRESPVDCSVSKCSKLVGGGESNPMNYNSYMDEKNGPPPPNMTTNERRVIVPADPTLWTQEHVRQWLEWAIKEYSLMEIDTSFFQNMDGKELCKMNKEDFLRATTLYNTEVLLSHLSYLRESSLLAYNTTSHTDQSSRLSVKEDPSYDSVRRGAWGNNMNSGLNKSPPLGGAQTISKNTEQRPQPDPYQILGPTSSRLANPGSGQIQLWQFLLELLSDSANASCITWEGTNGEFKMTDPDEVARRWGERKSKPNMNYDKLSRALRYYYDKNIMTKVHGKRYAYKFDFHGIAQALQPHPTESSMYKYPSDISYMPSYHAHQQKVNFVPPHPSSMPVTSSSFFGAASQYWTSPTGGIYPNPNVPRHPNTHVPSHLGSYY
Particulars: protein: recombinant; tags: N-terminal GST; dsDNA, one strand shown. In outline: (§1)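 Binding signal is each hexamer's read frequency for a factor divided by its frequency in the tag-only sample. The factors were GST-fused human transcription factors from yeast, captured on glutathione beads, DNA-barcoded and pooled with that sample. Pools were incubated with 200 nmole of a random double-stranded 16-mer DNA library in Tris/NaCl/DTT/glycerol buffer at room temperature for 30 min, then washed, crosslinked with 0.1% formaldehyde, proximity-ligated with BsaI/T4 ligase (1 h, 37 °C), PCR-amplified and sequenced on an Illumina NextSeq500.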

Test [2] addresses T2, ELK1 (Homo sapiens, UniProt P19419 1-428).
T2 sequence: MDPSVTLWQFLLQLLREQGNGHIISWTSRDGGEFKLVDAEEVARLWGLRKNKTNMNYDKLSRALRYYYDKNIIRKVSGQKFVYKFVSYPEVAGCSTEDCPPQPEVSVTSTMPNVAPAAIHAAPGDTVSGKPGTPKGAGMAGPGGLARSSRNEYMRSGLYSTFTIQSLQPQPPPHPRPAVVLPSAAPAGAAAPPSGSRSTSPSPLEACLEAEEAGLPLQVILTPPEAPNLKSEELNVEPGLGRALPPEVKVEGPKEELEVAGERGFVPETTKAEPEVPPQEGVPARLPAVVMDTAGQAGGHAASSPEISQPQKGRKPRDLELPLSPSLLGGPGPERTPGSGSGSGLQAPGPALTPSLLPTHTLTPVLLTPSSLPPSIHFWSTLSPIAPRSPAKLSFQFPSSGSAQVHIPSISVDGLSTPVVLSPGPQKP
Particulars: protein: recombinant; tags: N-terminal GST; dsDNA, one strand shown. In outline:
as §1

The target in test [3] is T3, GABPA (Homo sapiens, UniProt Q06546 1-454).
T3 sequence: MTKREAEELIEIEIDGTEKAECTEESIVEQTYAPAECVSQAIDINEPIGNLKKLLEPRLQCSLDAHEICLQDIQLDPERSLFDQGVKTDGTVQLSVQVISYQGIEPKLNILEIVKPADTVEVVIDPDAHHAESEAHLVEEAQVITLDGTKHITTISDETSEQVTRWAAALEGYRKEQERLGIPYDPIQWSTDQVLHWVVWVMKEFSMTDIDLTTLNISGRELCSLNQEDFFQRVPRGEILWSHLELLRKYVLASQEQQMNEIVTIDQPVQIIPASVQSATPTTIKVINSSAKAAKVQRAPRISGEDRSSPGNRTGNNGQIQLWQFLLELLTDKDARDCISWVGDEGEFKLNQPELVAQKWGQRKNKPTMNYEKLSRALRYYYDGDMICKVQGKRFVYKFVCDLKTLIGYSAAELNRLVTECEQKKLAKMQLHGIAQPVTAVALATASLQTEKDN
The note with it: protein: recombinant; tags: N-terminal GST; dsDNA, one strand shown. In outline: as §1

In test [4] the target is T4, ERG (Homo sapiens, UniProt P11308 1-479).
T4 sequence: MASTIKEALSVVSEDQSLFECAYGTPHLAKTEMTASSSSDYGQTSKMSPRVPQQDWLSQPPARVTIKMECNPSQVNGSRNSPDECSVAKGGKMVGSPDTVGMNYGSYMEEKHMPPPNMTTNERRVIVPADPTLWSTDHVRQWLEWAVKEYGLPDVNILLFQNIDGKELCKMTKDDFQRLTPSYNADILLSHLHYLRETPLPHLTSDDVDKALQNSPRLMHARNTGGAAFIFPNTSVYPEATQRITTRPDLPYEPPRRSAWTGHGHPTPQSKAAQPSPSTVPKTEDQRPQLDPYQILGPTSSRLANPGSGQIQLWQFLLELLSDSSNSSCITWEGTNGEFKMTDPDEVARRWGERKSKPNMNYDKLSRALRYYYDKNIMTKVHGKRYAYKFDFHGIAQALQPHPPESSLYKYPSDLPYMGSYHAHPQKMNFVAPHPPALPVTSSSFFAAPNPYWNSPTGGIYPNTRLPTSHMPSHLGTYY
The note with it: protein: recombinant; tags: N-terminal GST; dsDNA, one strand shown. In outline: as §1

The target in test [5] is ELF1 (Homo sapiens, UniProt P32519 1-619). The note with it: protein: recombinant; tags: N-terminal GST; dsDNA, one strand shown. In outline: as §1
Sequence of ELF1 (P32519 whole entry): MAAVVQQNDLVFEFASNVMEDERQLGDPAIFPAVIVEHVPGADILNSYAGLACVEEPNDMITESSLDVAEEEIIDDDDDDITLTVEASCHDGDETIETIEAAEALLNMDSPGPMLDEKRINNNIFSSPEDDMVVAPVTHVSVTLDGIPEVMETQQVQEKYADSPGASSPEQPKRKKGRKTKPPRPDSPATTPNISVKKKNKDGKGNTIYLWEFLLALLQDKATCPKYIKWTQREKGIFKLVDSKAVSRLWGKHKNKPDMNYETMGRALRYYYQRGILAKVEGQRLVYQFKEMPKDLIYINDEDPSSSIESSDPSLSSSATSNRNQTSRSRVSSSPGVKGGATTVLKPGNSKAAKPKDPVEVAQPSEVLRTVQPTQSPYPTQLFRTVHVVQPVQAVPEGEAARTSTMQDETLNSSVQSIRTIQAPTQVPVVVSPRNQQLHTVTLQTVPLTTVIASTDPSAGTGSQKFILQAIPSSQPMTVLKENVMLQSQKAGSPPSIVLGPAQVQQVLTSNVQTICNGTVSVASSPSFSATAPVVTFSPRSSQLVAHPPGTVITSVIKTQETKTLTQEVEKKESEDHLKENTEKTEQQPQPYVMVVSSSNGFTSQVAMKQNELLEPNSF
Test [6] deals with T5, EHF (Homo sapiens, UniProt Q9NZC4 1-300).
T5 sequence: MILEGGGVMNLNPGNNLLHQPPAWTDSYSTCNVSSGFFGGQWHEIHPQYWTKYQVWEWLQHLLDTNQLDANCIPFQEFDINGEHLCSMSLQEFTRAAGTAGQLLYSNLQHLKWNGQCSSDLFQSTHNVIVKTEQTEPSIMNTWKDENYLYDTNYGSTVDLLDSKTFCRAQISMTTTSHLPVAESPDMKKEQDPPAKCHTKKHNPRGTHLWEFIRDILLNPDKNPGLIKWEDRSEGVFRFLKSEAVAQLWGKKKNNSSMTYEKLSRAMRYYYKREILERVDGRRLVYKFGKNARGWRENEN
Particulars: protein: recombinant; tags: N-terminal GST; dsDNA, one strand shown. In short, it runs like this:
as §1

Test [7] concerns the target SPI1 (Homo sapiens, UniProt P17947 1-270). Particulars: protein: recombinant; tags: N-terminal GST; dsDNA, one strand shown. In short, it runs like this: as §1
Test [8] addresses SPIB (Homo sapiens, UniProt Q01892 1-262). The note with it: protein: recombinant; tags: N-terminal GST; dsDNA, one strand shown. In short, it runs like this:
as §1

For test [9], the target named is T6, ELK3 (Homo sapiens, UniProt P41970 1-407).
T6 sequence: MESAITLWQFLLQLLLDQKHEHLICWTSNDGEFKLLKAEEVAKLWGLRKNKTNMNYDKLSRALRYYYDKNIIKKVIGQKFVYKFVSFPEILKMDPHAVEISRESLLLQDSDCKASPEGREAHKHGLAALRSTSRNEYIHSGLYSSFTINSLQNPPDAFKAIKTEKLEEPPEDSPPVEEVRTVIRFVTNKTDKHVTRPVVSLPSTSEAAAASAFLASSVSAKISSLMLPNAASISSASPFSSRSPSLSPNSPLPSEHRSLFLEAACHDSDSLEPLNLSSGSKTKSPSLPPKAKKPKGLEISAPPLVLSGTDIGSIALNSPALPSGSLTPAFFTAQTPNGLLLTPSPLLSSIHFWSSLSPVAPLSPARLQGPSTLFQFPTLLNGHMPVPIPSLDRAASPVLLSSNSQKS
Particulars: protein: recombinant; tags: N-terminal GST; dsDNA, one strand shown. In outline: as §1

The target in test [10] is T7, FEV (Homo sapiens, UniProt Q99581 1-238).
T7 sequence: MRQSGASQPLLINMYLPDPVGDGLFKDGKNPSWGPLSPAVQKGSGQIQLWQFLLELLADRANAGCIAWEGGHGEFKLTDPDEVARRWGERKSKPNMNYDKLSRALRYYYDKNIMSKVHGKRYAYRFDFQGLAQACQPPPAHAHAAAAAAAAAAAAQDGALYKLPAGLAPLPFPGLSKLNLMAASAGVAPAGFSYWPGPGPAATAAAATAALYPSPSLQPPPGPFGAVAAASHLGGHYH
Particulars: protein: recombinant; tags: N-terminal GST; dsDNA, one strand shown. In outline:
as §1

Test [11] concerns the target ETV5 (Homo sapiens, UniProt P41161 1-510). Particulars: protein: recombinant; tags: N-terminal GST; dsDNA, one strand shown. In outline: as §1
Test [12] deals with HSF1 (Homo sapiens, UniProt Q00613 1-529). The note with it: protein: recombinant; tags: N-terminal GST; chain copies: 3; dsDNA, one strand shown. In outline:
as §1

The target of test [13] is T8, SPIC (Homo sapiens, UniProt Q8N5J4 1-248).
T8 sequence: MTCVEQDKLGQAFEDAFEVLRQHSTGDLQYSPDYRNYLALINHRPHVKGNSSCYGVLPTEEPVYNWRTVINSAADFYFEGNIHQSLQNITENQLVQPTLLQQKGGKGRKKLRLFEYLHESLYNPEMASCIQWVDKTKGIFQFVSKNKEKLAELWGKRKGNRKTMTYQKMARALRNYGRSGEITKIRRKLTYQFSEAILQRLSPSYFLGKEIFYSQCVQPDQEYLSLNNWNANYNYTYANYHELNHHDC
The note with it: protein: recombinant; tags: N-terminal GST; dsDNA, one strand shown. In outline:
as §1

Test [14] concerns the target ELF4 (Homo sapiens, UniProt Q99607 1-663). Particulars: protein: recombinant; tags: N-terminal GST; dsDNA, one strand shown. In outline: as §1
Test [15] deals with T9, ELK4 (Homo sapiens, UniProt P28324-2 1-405).
T9 sequence: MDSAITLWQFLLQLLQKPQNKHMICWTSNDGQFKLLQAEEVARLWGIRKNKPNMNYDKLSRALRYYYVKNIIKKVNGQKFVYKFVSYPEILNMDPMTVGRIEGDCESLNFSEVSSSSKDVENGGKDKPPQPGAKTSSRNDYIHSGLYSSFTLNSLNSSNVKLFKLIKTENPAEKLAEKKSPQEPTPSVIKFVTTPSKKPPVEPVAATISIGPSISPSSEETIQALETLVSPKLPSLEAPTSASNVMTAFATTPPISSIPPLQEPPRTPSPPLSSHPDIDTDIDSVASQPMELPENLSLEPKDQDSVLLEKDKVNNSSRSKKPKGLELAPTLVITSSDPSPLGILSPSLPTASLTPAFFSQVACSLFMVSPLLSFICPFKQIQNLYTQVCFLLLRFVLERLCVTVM
The note with it: protein: recombinant; tags: N-terminal GST; dsDNA, one strand shown. In outline:
as §1

The target in test [16] is T10, ETV2 (Homo sapiens, UniProt O00321 1-342).
T10 sequence: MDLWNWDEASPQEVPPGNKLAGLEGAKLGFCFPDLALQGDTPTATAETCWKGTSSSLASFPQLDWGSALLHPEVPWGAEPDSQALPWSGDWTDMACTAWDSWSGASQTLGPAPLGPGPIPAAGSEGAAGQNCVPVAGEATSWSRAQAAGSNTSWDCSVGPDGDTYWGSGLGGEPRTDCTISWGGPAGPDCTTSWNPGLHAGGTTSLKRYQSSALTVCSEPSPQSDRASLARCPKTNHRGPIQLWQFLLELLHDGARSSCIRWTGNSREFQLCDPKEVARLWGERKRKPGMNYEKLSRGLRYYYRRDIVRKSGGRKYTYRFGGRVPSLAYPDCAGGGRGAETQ
The note with it: protein: recombinant; tags: N-terminal GST; dsDNA, one strand shown. In short, it runs like this: as §1

Test [17] deals with T11, ELF3 (Homo sapiens, UniProt P78545 1-371).
T11 sequence: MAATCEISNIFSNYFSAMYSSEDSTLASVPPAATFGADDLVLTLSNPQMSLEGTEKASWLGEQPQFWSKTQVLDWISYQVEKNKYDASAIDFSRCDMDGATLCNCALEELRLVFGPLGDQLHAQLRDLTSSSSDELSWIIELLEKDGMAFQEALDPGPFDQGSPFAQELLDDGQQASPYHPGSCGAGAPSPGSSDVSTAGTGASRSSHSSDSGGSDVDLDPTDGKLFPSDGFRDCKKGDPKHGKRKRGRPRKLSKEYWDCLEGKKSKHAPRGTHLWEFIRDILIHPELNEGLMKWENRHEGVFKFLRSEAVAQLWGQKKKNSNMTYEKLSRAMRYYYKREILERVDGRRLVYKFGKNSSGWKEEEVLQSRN
Particulars: protein: recombinant; tags: N-terminal GST; dsDNA, one strand shown. In short, it runs like this: as §1

Test [18] addresses CRX (Homo sapiens, UniProt O43186 1-299). The note with it: protein: recombinant; tags: N-terminal GST; dsDNA, one strand shown. In outline:
as §1

The target in test [19] is ETV1 (Homo sapiens, UniProt P50549 1-477). The note with it: protein: recombinant; tags: N-terminal GST; dsDNA, one strand shown. In outline: as §1
Sequence of ETV1 (P50549 whole entry): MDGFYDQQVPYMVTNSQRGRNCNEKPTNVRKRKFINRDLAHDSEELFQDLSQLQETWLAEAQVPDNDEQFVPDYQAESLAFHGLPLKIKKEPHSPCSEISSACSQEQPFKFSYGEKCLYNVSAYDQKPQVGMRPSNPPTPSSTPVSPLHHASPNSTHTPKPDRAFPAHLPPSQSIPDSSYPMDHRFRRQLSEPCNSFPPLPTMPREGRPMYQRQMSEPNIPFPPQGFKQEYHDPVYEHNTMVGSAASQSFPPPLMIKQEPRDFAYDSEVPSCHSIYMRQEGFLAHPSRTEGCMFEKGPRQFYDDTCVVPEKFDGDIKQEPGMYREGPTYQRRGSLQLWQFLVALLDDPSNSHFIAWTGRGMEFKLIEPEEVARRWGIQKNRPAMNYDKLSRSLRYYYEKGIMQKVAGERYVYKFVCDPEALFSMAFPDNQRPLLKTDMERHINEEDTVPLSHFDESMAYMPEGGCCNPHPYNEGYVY

Sequence of ETV5 (P41161 whole entry): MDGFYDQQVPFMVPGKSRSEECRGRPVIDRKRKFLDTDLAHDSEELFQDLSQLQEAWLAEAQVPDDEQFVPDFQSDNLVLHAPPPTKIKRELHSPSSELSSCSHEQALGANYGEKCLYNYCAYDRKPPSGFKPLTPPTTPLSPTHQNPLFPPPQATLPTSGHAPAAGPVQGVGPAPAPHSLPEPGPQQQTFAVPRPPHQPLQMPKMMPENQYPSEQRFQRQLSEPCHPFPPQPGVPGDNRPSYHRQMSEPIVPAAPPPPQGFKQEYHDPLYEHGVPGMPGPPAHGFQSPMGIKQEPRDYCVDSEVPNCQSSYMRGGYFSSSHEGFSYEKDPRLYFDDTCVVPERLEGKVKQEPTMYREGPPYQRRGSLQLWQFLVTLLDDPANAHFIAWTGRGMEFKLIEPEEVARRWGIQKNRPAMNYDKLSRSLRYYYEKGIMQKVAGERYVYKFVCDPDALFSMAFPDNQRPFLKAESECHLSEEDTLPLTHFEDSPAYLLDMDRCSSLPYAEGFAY
Sequence of HSF1 (Q00613 whole entry): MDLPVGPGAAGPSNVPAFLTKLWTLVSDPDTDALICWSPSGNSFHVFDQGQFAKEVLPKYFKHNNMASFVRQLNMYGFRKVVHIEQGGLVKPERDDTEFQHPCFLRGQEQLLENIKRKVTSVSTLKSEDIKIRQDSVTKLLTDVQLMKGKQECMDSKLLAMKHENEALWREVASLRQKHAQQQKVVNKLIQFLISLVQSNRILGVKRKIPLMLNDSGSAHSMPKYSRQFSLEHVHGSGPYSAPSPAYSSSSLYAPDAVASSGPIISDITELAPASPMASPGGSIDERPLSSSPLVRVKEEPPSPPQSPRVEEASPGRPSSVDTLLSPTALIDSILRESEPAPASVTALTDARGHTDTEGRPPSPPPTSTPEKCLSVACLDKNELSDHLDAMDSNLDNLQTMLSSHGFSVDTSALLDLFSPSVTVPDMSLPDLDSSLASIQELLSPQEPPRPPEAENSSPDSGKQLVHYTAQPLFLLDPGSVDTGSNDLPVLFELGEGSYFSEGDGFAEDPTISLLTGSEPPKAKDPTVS
Sequence of CRX (O43186 whole entry): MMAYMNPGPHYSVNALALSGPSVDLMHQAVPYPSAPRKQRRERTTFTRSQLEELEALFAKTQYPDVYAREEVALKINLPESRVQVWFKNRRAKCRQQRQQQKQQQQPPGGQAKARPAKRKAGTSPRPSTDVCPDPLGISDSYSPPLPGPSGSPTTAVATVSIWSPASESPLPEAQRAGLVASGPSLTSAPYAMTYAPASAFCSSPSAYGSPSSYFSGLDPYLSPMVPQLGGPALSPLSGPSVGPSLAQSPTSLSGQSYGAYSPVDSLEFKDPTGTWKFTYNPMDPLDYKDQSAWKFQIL
Sequence of SPIB (Q01892 whole entry): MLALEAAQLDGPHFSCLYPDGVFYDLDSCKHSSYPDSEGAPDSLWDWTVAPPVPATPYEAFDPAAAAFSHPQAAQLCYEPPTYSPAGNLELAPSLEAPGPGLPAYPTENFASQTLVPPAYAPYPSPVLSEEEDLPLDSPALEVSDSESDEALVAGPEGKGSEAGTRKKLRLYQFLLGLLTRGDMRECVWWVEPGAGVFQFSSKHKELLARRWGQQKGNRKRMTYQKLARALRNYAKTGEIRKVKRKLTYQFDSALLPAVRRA
Sequence of ELF4 (Q99607 whole entry): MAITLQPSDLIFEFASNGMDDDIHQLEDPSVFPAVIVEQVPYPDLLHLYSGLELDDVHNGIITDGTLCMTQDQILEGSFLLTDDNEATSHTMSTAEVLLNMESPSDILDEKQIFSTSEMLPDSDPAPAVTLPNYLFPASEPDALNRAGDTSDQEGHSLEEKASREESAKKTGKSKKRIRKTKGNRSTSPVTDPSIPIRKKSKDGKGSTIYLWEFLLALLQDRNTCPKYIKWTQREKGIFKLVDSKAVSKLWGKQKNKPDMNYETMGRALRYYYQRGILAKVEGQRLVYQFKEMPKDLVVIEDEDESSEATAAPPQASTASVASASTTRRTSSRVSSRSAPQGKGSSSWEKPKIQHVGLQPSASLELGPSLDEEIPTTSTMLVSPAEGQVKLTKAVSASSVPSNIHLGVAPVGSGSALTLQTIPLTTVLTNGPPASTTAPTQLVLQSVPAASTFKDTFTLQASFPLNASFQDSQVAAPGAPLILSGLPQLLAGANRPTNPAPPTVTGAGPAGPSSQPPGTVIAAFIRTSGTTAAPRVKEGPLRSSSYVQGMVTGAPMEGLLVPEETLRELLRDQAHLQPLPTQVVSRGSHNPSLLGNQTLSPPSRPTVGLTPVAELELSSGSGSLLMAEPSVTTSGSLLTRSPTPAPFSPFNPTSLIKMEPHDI

With GGTTTA, the binding signal was 1.12 fold enrichment (6-mer frequency, TF over GST control) in test [1]; 1.01 fold enrichment (6-mer frequency, TF over GST control) in test [2]; 1.05 fold enrichment (6-mer frequency, TF over GST control) in [3]; 1.1 fold enrichment (6-mer frequency, TF over GST control) in [4]; 1.02 fold enrichment (6-mer frequency, TF over GST control) in test [5]; 1.08 fold enrichment (6-mer frequency, TF over GST control) in test [6]. Moreover, the binding signal is 1.09 fold enrichment (6-mer frequency, TF over GST control) in test [7]; 1.05 fold enrichment (6-mer frequency, TF over GST control) in test [8]; 1.07 fold enrichment (6-mer frequency, TF over GST control) in test [9]; 1.05 fold enrichment (6-mer frequency, TF over GST control) in test [10]; 1.06 fold enrichment (6-mer frequency, TF over GST control) in [11]; 1.29 fold enrichment (6-mer frequency, TF over GST control) in test [12]. Moreover, the binding signal in test [13] was 1.13 fold enrichment (6-mer frequency, TF over GST control); in test [14] it was 1.06 fold enrichment (6-mer frequency, TF over GST control); in [15] it was 1.13 fold enrichment (6-mer frequency, TF over GST control); in [16], 1.15 fold enrichment (6-mer frequency, TF over GST control); in test [17] it was 1.13 fold enrichment (6-mer frequency, TF over GST control); in test [18], 1.66 fold enrichment (6-mer frequency, TF over GST control). In test [19], the binding signal is 1.05 fold enrichment (6-mer frequency, TF over GST control).

Values taken from publication PMC7862700, “An all-to-all approach to the identification of sequence-specific readers for epigenetic DNA modifications on cytosine”.
